A selection: hits, their analogues and other compounds. The true share with any hit is near 9.2%.
Rab9 promoter act: qHTS Assay for Rab9 Promoter Activators; Huh7 Rab9 promoter-luciferase reporter, luminescence, 24 h; Potency, µM (top dose mostly 9.22 µM), hits mostly activators; actives 2.8% (n = 320,000); further: nearly all actives have a fitted effect of over 60% in size
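Promoter activation is measured as luciferase luminescence in Huh7 cells stably transfected with a Rab9 promoter–luciferase construct, following 24 h compound exposure at 37 °C and 10 min reagent incubation at ambient temperature.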
NPC1 promoter act: qHTS Assay for NPC1 Promoter Activators. Huh7 NPC1 promoter luciferase reporter, 24 h. Potency, µM (titrated, usually from 9.22 µM), hits mostly activators. actives 2.4% (n = 320,000). AID 485313, 2010; further: nearly all actives have a fitted effect of over 60% in size
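Huh7 reporter cells (NPC1 promoter driving luciferase) are dosed with compound for 24 h at 37 °C, 5% CO2; luciferase detection reagent is then added and luminescence measured after 10 min at ambient temperature.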
SMN2 splice up: qHTS Assay for Enhancers of SMN2 Splice Variant Expression | HEK293 SMN2-luciferase splicing reporter, luminescence, 30-36 h | Potency, µM (doses to about 46.1 µM), hits mostly activators | actives 2.8% (n = 210,000); further: nearly all actives have a fitted effect of over 55% in size
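HEK293 cells carry an SMN2 […]–luciferase reporter in which exon 7 inclusion puts luciferase in frame. Cells were plated 10-12 h before compound addition, then incubated 30-36 h at 37C. ONE-Glo luminescence was read; sodium butyrate at 4.5 mM final served as control.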
FLuc counter: qHTS profiling assay for firefly luciferase inhibitor/activator using purifed enzyme and Km concentrations of substrates (counterscreen for miR-21 project) | actives 6.9% (n = 360,000) | AID 588342, 2011 | Luciferin 4-monooxygenase (Photinus pyralis), P08659 | Potency, µM (doses to about 57.5 µM), hits mostly inhibitors | purified FLuc, Km substrates, luminescence inhibition; further: nearly all actives have a fitted effect of over 55% in size
Target sequence (P08659 whole entry, looked up): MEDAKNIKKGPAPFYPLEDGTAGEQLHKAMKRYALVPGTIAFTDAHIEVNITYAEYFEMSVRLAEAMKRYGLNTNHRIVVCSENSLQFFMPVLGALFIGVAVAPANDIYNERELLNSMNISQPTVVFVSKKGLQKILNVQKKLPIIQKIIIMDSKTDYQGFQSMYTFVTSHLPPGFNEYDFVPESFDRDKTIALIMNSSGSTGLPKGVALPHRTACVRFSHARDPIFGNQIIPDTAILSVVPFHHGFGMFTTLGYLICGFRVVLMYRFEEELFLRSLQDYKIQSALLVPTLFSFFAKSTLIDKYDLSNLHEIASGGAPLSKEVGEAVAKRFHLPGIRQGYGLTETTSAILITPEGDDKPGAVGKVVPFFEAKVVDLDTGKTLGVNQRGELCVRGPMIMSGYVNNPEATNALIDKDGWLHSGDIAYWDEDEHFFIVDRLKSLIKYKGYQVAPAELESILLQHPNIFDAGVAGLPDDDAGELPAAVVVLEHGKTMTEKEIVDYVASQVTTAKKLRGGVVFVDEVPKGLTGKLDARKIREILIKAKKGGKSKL
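Purified P. pyralis luciferase (10nM final) with 10uM D-luciferin and 10uM ATP (Km levels) in 50mM Tris acetate pH 7.5, 10mM Mg acetate, 0.01% Tween-20, 0.05% BSA; qHTS 6-point titration, ~60 µM downward; luminescence read.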
ELG1 genotox: qHTS screen for small molecules that induce genotoxicity in human embryonic kidney (HEK293T) cells expressing luciferase-tagged ELG1. HEK293T ELG1-luciferase reporter, luminescence, 16 h. Potency, µM (highest dose often 46 µM), hits mostly activators. actives 1.3% (n = 330,000). AID 504466, 2011; further: nearly all actives have a fitted effect of over 60% in size
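Luminescence read-out: rising ELG1-luciferase signal, reflecting elevated ELG1 protein under genetic stress, flags genotoxic compounds. Cells were treated for 16 hr at 37 °C before ONE-Glo detection.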
ELG1 DNA repair: qHTS screen for small molecules that inhibit ELG1-dependent DNA repair in human embryonic kidney (HEK293T) cells expressing luciferase-tagged ELG1; Potency, µM (top dose mostly 46.1 µM), usual class: inhibitors; actives 2.3% (n = 330,000); HEK293T ELG1-luciferase reporter, luminescence, 16 h; DNA damage induced by 5-fluorouridine; further: nearly all actives have a fitted effect of over 55% in size
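Reporter activity after DNA damage by 5-fluorouridine is monitored. Compound-treated cells incubate 16 hr at 37 °C, then ONE-Glo is added for 30 min before luminescence reading.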
A number is an active result; - = inactive; ? = inconclusive; . = not tested or not shown. The call rests on the fitted dose curve; in most records, active means well fitted curve in the direction sought with a large enough effect; inconclusive means small, poorly fitted or top-dose-only effect, or another doubt; inactive means no such curve, though single readings can be large; an effect the other way counts as inactive or inconclusive.

SMILES	Rab9 promoter act	NPC1 promoter act	SMN2 splice up	FLuc counter	ELG1 genotox	ELG1 DNA repair
Cc1ccc(NC(=O)CCC(=O)N2CCSc3ccccc32)cc1	.	.	.	-	.	.
CN(c1nnc(NC(=O)Nc2ccccc2C(F)(F)F)s1)C1CCCCC1	.	.	.	-	.	.
COc1ccc(OC)c(Nc2ncnc3c2nc2n3CCCC2)c1	.	.	.	-	.	.
CC1=C(C(=O)Nc2cccnc2)C(c2ccc(F)cc2)n2nc(-c3cccc(C)c3)nc2N1 (stereo not given)	.	.	-	-	.	.
CCCn1c(=O)c2sccc2n2c(CCCC(=O)N3CCN(c4ccccc4)CC3)nnc12	.	.	.	-	.	.
NC(=O)C1CCCN(C(=O)CCc2nnc(C3(c4ccc(Cl)cc4)CCC3)o2)C1 (stereo not given)	-	-	.	-	-	-
Cc1cc(C(=O)N/N=C/c2c(C)nn(-c3ccccc3)c2C)n[nH]1	-	-	.	17µM	-	?
CCn1c(SCc2cccc(F)c2)nnc1-c1ccncc1	-	-	.	-	-	2.6µM
CCCNC(=O)c1cc(-c2ccc3c(c2)OCO3)on1	0.56µM	0.63µM	.	3.8µM	?	?
CCOC(=O)Nc1nnc(-c2cccc(OC)c2)s1	-	-	?	?	?	-
COc1cc2c(-c3ccc(O)cc3)nc3c(c(C)nn3-c3ccccc3)c2cc1OC	-	-	-	-	-	9.2µM
O=C(CSCCOc1ccccc1)NCc1ccncc1	-	-	.	-	-	-
N#Cc1c(N)nc2c(c1N)CC(CO)O2 (stereo not given)	-	-	-	-	-	-
CCc1nn2cc(-c3ccccc3)nc2s1	0.13µM	0.11µM	1.4µM	0.48µM	.	?
COc1cccc(-n2c(SCC(=O)Nc3nccs3)nnc2-c2ccoc2C)c1	-	-	-	-	-	?
COc1c(Cl)cc(Cl)cc1CNCCSc1nnnn1C	.	.	-	-	.	.
CN(C)c1ccc(/C=C/c2nnnn2-c2ccccc2)cc1	1.58µM	2µM	15.8µM	8.49µM	?	?
CCOc1ccc(NC(=O)Nc2cccs2)cc1	1.41µM	0.891µM	11.2µM	1.51µM	4.61µM	?
COc1cc(CN2CCC(n3nccc3NC(=O)c3ccccc3OC)CC2)ccc1F	-	-	.	?	-	?
Cc1cc(NC(=O)c2ccc(F)cc2)n(C)n1	-	-	.	-	-	?
Cc1c(/C=C/C(=O)c2ccccc2)cnn1C	?	?	?	4.8µM	?	?
CN(C)c1cccc(C(=O)N/N=C/c2ccsc2)c1	3.5µM	3.2µM	11µM	3µM	?	?
COC(=O)[C@@]1(Cc2ccc(F)cc2)[C@H]2c3cc(C(=O)N(C)C)n(Cc4ccccc4)c3C[C@H]2CN1C(=O)c1ccccc1	-	-	-	-	-	-
COc1ccc(OCc2ccc(-c3nc(C#N)c(NCc4cccnc4)o3)o2)cc1	.	.	.	-	.	.
CCOC(=O)c1sc(NC(=O)c2ccc(C)s2)cc1C	1.1µM	?	22µM	0.85µM	-	?
SMILES	Rab9 promoter act	NPC1 promoter act	SMN2 splice up	FLuc counter	ELG1 genotox	ELG1 DNA repair
COc1ccc(OC)c(/C=N/N(C)c2ccccc2)c1	3.5µM	?	?	11µM	5.8µM	?
COc1ccc([N+](=O)[O-])cc1/C=N/NC(=O)c1nonc1N	-	-	-	-	-	-
Cc1ccc(C(=O)N2c3ccccc3CC2C)o1 (stereo not given)	1µM	2µM	15.8µM	7.57µM	?	?
O=C(NN=Cc1cccc([N+](=O)[O-])c1)c1cc(-c2cccnc2)nc2ccccc12	.	.	.	.	-	23µM
c1ccn2c(SCc3ccc4c(c3)OCCO4)nnc2c1	3.5µM	?	11µM	?	21µM	?
O=C(Nc1cccnc1Cl)C1CCCN(c2ncnc3c2nc2n3CCCCC2)C1 (stereo not given)	-	-	.	-	-	15µM
COC(=O)c1cc2sc(C)cc2n1CC(=O)Nc1ccc(C)cc1Cl	.	.	-	-	.	.
O=C(COc1ccc(C(=S)N2CCCC2)cc1)Nc1ccc(F)cc1	-	-	.	-	-	-
CCOc1ccc(N(CC(=O)Nc2ccc(C)cc2)S(C)(=O)=O)cc1	0.891µM	3.55µM	.	15.1µM	?	?
COc1ccccc1-c1cc(C(=O)N2CCN(c3ccc(F)cc3)CC2)no1	-	-	-	-	-	?
O=C(c1ccc(-c2cccc(C(F)(F)F)c2)o1)N1CCOCC1	-	-	-	?	16µM	?
O=C(COC(=O)/C=C/c1ccc(OC(F)F)cc1)Nc1ccc(N2CCOCC2)cc1	-	-	.	-	-	-
COc1ccc(-c2cc(C(=O)Nc3cc(C)nn3-c3ccccc3)no2)cc1	-	-	-	13µM	-	-
COc1ccccc1NC(=O)C1CCN(c2cnccn2)CC1	.	.	-	-	.	.
Cc1ccc(C(=O)CCC(=O)OCC(=O)NNC(=O)c2ccc([N+](=O)[O-])cc2)cc1	-	-	.	-	-	-
